Test results reported in ChEMBL document CHEMBL3988442, “University of Dundee, Small-Polar-MMV Screening Library” (2021).
Out of some 48,000 compounds screened, about 13,000 (27%) showed an effect of 50% or more. The list shows a part of the results.

tested on: Wolbachia pipientis; experiment: Anti-Wolbachia Cell-Based Screen; assay type: functional; design: scale not given: in the data most compounds retested in dose-response had high values; conditions: 5 µM

| SMILES | Percent Effect [%] |
| --- | --- |
| COCCCC(=O)NCc1cccc(NC(N)=O)c1 | -9.096 |
| CCCNC(=O)C1(Cc2cc(-c3ccccc3)no2)CCN(C(C)=O)C1 (stereo not given) | 76.91 |
| Cc1nc(CNC(C(=O)N2CCOCC2)C(C)C)oc1C (stereo not given) | -5.352 |
| Cc1ccc(-n2nnc(C(=O)NCC(F)(F)F)c2C2CC2)cc1 | 125.2 |
| CCOCC1CN(C(=O)c2cc(C)oc2C)Cc2c1cnn2C.O=C(O)C(F)(F)F (stereo not given) | 4.422 |
| CN(Cc1cccnc1)C[C@@H]1OC[C@H]2CN(Cc3ccco3)CC[C@H]21.O=C(O)C(F)(F)F.O=C(O)C(F)(F)F.O=C(O)C(F)(F)F | 9.505 |
| Cc1cccc(Cn2nc(C3CCNCC3)n(-c3ccccc3)c2=O)c1 | 2.339 |
| Cc1ccc(CC(=O)N2CCOC(c3nc(C)n[nH]3)C2)cn1 (stereo not given) | 12.26 |
| CCN1CC(C(=O)N(C)Cc2ccon2)CC1=O (stereo not given) | 8.13 |
| Cl.c1cnc2c(c1)cc([C@@H]1CCCO1)n2CCN1CCOCC1 | 92.89 |
| Cc1c(Cl)c(CN2CCCC2Cn2cncn2)nc2ccccc12 (stereo not given) | 0.2475 |
| COc1cccc(N2CCN(C(=O)CCO)CC2=O)c1 | 0.6756 |
| CN1CCCC(N(C)C(=O)c2ccc(NC(=O)c3ccc[nH]3)cc2)C1 (stereo not given) | -8.212 |
| COC[C@@H]1CC[C@H]2[C@H](CCN2C(=O)c2ccncc2F)O1.O=C(O)C(F)(F)F | -6.773 |
| Cc1cnn(CC(=O)N2CCC3(CCC(=O)N(CC(C)O)C3)CC2)c1 (stereo not given) | -3.932 |
| Cc1cc(F)c2c(c1)CCCN2Cc1nc2c(cnn2C)c(=O)[nH]1 | -12.02 |
| O=C(CCc1ccncc1)N1CCc2c(ncnc2N2CCOCC2)C1 | -13.92 |
| CCn1nc(C)c(CCn2ccnc2-c2cc3n(n2)CCCNC3)c1C | -7.012 |
| CO[C@H]1CN(C(=O)c2ccc(-c3ccccc3)[nH]2)CC[C@H]1N | 104.8 |
| NC(=O)C1CCN(C(=O)Cc2cnc(-c3c(Cl)cccc3Cl)s2)CC1 | 112.4 |
| CC(=O)N1CCC(NC(=O)N2CCCC2c2ccsc2)CC1 (stereo not given) | -39.95 |
| O=C(c1cccc(NCCO)c1)N1CCOCC1 | 0.9463 |
| CC(C)Oc1cccc(-c2nc3c([nH]2)CCCNC3=O)c1 | 99.49 |
| CN1CCC(NC(=O)Nc2ccc(F)c(-n3cccc3)c2)C1=O (stereo not given) | 0.2161 |
| CO[C@H]1CN(C(=O)c2cccnc2)[C@@H]2CCCO[C@H]12.O=C(O)C(F)(F)F | 121 |
| Cc1nc(C(=O)N2CCC(c3nnc(Cn4ccnc4)n3C)CC2)cs1 | 92.58 |
| COc1cccc(-c2csc(Cn3ccc(=O)[nH]c3=O)n2)c1 | -10.2 |
| CCCC(C)N(C)Cc1nnc(-c2ccc(Br)s2)o1 (stereo not given) | -85.49 |

| SMILES | Percent Effect [%] |
| --- | --- |
| CCc1noc(C2CCCCN2C(=O)c2ccccc2)n1 (stereo not given) | 1.293 |
| O=C(N[C@@H]1CN(Cc2ccc(F)c(F)c2)C[C@H]1O)c1cscn1 | 124.1 |
| N#Cc1ccccc1C(=O)N1C[C@H](CO)C[C@H](CN2CCCC2)C1 | 4.936 |
| COc1ccccc1CC(=O)N1CCC(NCc2cccnc2)CC1 | -3.091 |
| Cc1nc(C(C)C)ncc1C(=O)N1CCC(c2ccccc2C(=O)O)C1 (stereo not given) | -21.75 |
| Cc1cnn(C2CCCN(C(=O)c3cn4cccnc4n3)C2)c1 (stereo not given) | -8.081 |
| Cc1nc(C)n(CC2CCCN2Cc2nc3ccccc3nc2C)n1 (stereo not given) | -1.93 |
| CCN(Cc1ccoc1)C(=O)c1ccncc1O | 2.225 |
| COCCCNC(=O)CCn1nc(C)c2ccccc21 | 5.056 |
| COCC1COCCC12CCN(Cc1nccs1)CC2.O=C(O)C(F)(F)F (stereo not given) | 97.2 |
| Cc1nn(C)c2nc(N(Cc3ccccc3)CC3CCCO3)sc12 (stereo not given) | 6.104 |
| O=C1CCCCN1CCc1nc(-c2cccnn2)no1 | 94.65 |
| CNC(=O)c1ccc(C(=O)N2CCC(Nc3cccnn3)CC2)cn1 | 119 |
| CN(CC(=O)Nc1cccc(F)c1)Cc1nc(N)nc(N(C)C)n1 | 5.267 |
| FC(F)(F)c1ccnc(N2CCCCCC2)c1 | 6.382 |
| Cc1ccc(Oc2ncccc2CNC2CCCCC2)cn1 | -2.321 |
| CCC(CNC(=O)c1nc(=O)[nH][nH]1)Oc1ccccc1C(F)(F)F (stereo not given) | -3.223 |
| Cc1noc(OCCOc2cccc(C#N)c2)n1 | 0.996 |
| Cc1nn(C)cc1C(=O)N1C[C@H]2CC[C@@H]1CN(S(=O)(=O)N(C)C)C2 | 7.621 |
| O=S(=O)(CCCn1cncn1)Cc1ccc(F)cc1Cl | 8.322 |
| Cn1cccc1C(=O)N[C@@H]1CN(CC2CC2)[C@@H]2COC[C@@H]21.O=C(O)C(F)(F)F | -18.52 |
| COc1ccc([C@@H]2CN(Cc3cccnc3N)C[C@H]2N(C)C)cc1 | 89.74 |
| N#Cc1ccc(C(=O)N2CCCSCC2CN2CCCC2)cc1 (stereo not given) | 107.8 |
| CN(C)Cc1cc(-c2nccn2CCn2cccn2)ccc1O | -0.09991 |
| CCN1CCC(NC(=O)NC2CCOc3ccc(Br)cc32)CC1 (stereo not given) | -7.217 |
| COc1ccc(-c2noc(CN3CCc4cncnc4C3)n2)cc1 | -16.15 |
| CC(C)Cc1cc(C(=O)N2CCC(C(=O)N3CCOCC3)CC2)on1 | -1.733 |
